The record followed here is PubChem BioAssay (NCATS).

Experiment [1] deals with Cytochrome P450 2D6 (Homo sapiens) (UniProt P10635). Nature of the experiment: Cytochrome P450 family 2 subfamily D member 6 (CYP2D6) small molecule antagonists: luciferase biochemical (cell-free) qHTS assay (AID 1645840; active = well fitted curve in the direction sought with a large enough effect in the repeat runs; an effect the other way counts as inactive or inconclusive; note: nearly all actives have a fitted effect of over 55% in size; note: potency is the fitted concentration of half-maximal effect; for activity change, negative = inhibition: % is set by controls: 0 for no effect and ±100 for the full control effect). The following applies: P450-Glo CYP2D6 enzyme, luciferin luminescence, 1 h; series mostly up to 57.4 µM. A digest of the protocol: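 P450-Glo luminescent screen: recombinant CYP2D6 enzyme–proluciferin substrate mix preincubated with compound 10 min at room temperature, then NADPH regeneration added for 1 h at room temperature. Detection reagent added for 20 min; luciferin light read as relative luminescence units.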
Cytochrome P450 2D6 (Homo sapiens), sequence (P10635 whole entry, looked up): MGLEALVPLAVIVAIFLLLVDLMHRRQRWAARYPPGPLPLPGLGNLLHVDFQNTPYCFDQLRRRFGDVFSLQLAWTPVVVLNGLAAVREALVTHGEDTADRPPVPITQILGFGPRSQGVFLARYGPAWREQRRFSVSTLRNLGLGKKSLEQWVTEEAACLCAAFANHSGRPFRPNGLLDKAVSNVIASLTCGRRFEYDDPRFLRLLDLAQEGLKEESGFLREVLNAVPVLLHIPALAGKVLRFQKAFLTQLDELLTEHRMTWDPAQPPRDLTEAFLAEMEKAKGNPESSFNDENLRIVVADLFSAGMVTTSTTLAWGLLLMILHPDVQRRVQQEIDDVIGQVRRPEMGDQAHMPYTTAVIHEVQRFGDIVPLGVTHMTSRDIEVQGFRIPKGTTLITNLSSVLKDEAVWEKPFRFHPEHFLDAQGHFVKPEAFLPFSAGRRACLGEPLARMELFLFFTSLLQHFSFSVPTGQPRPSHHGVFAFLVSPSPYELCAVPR
Background: In qHTS, concentration-response curves come from the screen itself.

Experiment [2] in a line: Primary qHTS for inhibitors of nuclear receptor binding SET domain protein 2 (NSD2) in an isogenic RCH-ACV NSD2 p.E1099K mutant (9B) (AID 1645876). For activity change, negative = viability loss: % is set by controls: 0 for no effect and ±100 for the full control effect. Note: nearly all actives have a fitted effect of over 70% in size. Note: potency is the fitted concentration of half-maximal effect. The following applies: RCH-ACV NSD2 E1099K (9B) viability, CellTiter-Glo, 72 h; series mostly up to 44.9 µM.
The nature of experiment [3]: Primary qHTS for inhibitors of nuclear receptor binding SET domain protein 2 (NSD2) in an RCH-ACV wild type WT cells (2C) (AID 1645877). For activity change, negative = cell killing: % is set by controls: 0 for no effect and ±100 for the full control effect. Note: nearly all actives have a fitted effect of over 70% in size. Note: potency is the fitted concentration of half-maximal effect. The following applies: RCH-ACV (leukaemia line) NSD2 WT (2C) viability, CellTiter-Glo, 72 h; series mostly up to 44.9 µM.
In experiment [4] the target is Cytochrome P450 2C9 (Homo sapiens) (UniProt P11712). Nature of the experiment: Cytochrome P450 family 2 subfamily C member 9 (CYP2C9) small molecule antagonists: luciferase biochemical (cell-free) qHTS assay (AID 1645842; active = well fitted curve in the direction sought with a large enough effect in the repeat runs; an effect the other way counts as inactive or inconclusive; note: nearly all actives have a fitted effect of over 55% in size; note: potency is the fitted concentration of half-maximal effect; for activity change, negative = inhibition: % is set by controls: 0 for no effect and ±100 for the full control effect). The following applies: P450-Glo CYP2C9 enzyme assay, luciferin luminescence; series mostly up to 57.4 µM. Put shortly:
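Luminescence, after 20 min with luciferin detection reagent, reflected CYP2C9 turnover during a 1 h NADPH-driven reaction at 37C. Enzyme-substrate mix contained 0.4% bovine serum albumin and was preincubated with compound 10 min at room temperature.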

The target of experiment [5] is Cytochrome P450 3A4 (Homo sapiens) (UniProt P08684). Nature of the experiment: Cytochrome P450 family 3 subfamily A member 4 (CYP3A4) small molecule antagonists: luciferase qHTS assay (AID 1645841; active = well fitted curve in the direction sought with a large enough effect in the repeat runs; an effect the other way counts as inactive or inconclusive; note: nearly all actives have a fitted effect of over 45% in size). The following applies: P450-Glo CYP3A4 enzyme assay, luciferin luminescence; series mostly up to 57.4 µM. Put shortly:
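Luminescent CYP3A4 activity readout: compounds plus enzyme-substrate mix 10 min at room temperature, reaction started with NADPH regenerating system for 1 h, stopped with detection reagent, read after 20 min. Ketoconazole served as control.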

The target in experiment [6] is N-terminal Xaa-Pro-Lys N-methyltransferase 1 (Homo sapiens) (UniProt Q9BV86). Put plainly: Confirmatory qHTS for Inhibitors of N-terminal methyltransferase 1 (NTMT1): MTaseGlo Assay (AID 1645874).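 Note: luminescence from SAH made as NTMT1 methylates SPKRIA peptide using SAM; 0% = DMSO control and -100% = no-enzyme control; nearly all actives have a fitted effect of over 65% in size.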 The following applies: NTMT1 enzyme, MTase-Glo SAH luminescence; series mostly up to 100 µM. A digest of the protocol:
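NTMT1 (125 nM) preincubated 15 min with compound and 100 uM SAM, then 1 uM SPKRIA peptide added for 30 min at room temperature. SAH detected by MTase-Glo luminescence; normalized to no-enzyme and DMSO controls, fitted to 4-parameter Hill.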

SMILES strings stand for the structures. Values joined by “and” are separate entries in the source; they are usually repeats but may differ in a detail not shown here. Identical values can stand only once. Inconclusive results are not listed. Where a structure was tested more than once in an assay, its records may differ in their call. Active and inactive are the calls of the source. Unless noted, calls come from the whole dose curve; as a rule, active = well fitted curve in the direction sought with a large enough effect; inconclusive = small, poorly fitted or top-dose-only effect, or another doubt; inactive = no such curve, though single readings can be large; an effect the other way counts as inactive or inconclusive. Where a SMILES comes first, the peptide text is derived from it. The star is where a group is joined. AFC = O=c1cc(C(F)(F)F)c2ccc(N*)cc2o1

Cytochrome P450 2C9 (Homo sapiens), sequence (P11712 whole entry, looked up): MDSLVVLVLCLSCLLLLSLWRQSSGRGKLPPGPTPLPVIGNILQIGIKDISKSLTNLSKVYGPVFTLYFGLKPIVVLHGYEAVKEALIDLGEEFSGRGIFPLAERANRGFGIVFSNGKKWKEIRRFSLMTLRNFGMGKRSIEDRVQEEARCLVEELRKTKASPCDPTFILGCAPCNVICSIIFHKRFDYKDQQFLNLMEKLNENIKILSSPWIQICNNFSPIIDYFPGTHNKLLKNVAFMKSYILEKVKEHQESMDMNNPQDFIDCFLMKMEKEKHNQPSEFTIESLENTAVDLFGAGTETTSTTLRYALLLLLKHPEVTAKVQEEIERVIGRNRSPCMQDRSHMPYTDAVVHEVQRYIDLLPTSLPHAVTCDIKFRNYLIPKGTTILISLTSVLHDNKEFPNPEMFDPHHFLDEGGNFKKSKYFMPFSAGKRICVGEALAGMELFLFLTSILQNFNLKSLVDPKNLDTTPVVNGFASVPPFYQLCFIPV
Cytochrome P450 3A4 (Homo sapiens), sequence (P08684 whole entry, looked up): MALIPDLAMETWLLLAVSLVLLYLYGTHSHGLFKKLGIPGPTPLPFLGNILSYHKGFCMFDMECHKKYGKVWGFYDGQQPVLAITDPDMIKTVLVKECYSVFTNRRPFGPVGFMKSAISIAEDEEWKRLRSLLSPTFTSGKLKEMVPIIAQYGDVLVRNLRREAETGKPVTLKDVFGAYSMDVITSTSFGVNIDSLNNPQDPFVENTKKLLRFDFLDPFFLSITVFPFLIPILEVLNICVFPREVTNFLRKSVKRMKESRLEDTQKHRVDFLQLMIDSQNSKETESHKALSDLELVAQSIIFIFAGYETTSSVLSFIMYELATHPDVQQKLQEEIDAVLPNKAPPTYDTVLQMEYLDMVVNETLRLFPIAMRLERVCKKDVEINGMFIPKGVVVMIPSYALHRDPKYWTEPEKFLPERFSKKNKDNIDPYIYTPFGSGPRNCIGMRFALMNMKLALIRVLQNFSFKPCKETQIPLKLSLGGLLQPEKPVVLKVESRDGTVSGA
N-terminal Xaa-Pro-Lys N-methyltransferase 1 (Homo sapiens), sequence (Q9BV86 whole entry, looked up): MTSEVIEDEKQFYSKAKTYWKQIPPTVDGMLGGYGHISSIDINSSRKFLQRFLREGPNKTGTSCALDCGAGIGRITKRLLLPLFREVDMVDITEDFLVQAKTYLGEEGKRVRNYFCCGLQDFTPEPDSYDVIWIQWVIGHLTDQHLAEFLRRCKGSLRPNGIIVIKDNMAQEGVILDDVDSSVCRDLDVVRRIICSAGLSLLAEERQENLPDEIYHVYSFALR

In the case of `COc1ccc(C[C@H](N)C(=O)N[C@H]2[C@@H](O)[C@H](n3cnc4c(N(C)C)ncnc43)O[C@@H]2CO)cc1`, in experiment [1], the Potency result was “inactive”. The Potency is 409 nM (active) in experiment [2] and 258 nM (active) in experiment [3].

As to `Nc1ncnc2c1ncn2[C@H]1CCCO1`, the Potency entry in experiment [1], in experiment [2] and in experiment [3] was “inactive” throughout.

Take `CCOC(=O)c1c(C)nn(-c2cccc([N+](=O)[O-])c2)c1C`: in experiment [1], the Potency was 8.49 µM (active). Besides, the Potency entry in experiment [2] and in experiment [3] was “inactive” in each case.

In the case of `CCC(=O)NS(=O)(=O)c1ccc(-c2c(-c3ccccc3)noc2C)cc1`, the Potency result in experiment [1], in experiment [2] and in experiment [3] was “inactive” throughout.

Regarding `O=C(c1ccccn1)c1cnn2c(-c3ccncc3)ccnc12`, the Potency in experiment [1] was 13.5 µM (active); in experiment [4], 12 µM (active). In addition, the Potency entry in experiment [2] and in experiment [3] was “inactive” in each case.

As for `Cc1c(-c2ccnn2C)cc(C(=O)NCc2ccc(S(C)(=O)=O)cn2)c(=O)n1-c1cccc(C(F)(F)F)c1`, the Potency entry in experiment [1], in experiment [2] and in experiment [3] was “inactive” throughout.

On to `CNC(=O)c1ccc2cc([C@@]3(O)CCn4cncc43)ccc2c1`, for which the Potency in experiment [1] is 12 µM (active). In addition, the Potency entry in experiment [2] and in experiment [3] was “inactive” throughout.

For `O=c1ccn([C@@H]2O[C@H](CO)[C@@H](O)[C@H]2O)c(=O)[nH]1`, the Potency result in experiment [1], in experiment [2] and in experiment [3] was “inactive” throughout.

In the case of `CC1(C)C(=O)C(C)(C)c2cc(C(=O)Nc3ccc(C(=O)O)cc3)ccc21`, the Potency result in experiment [1], in experiment [2] and in experiment [3] was “inactive” each time.

Consider `NS(=O)(=O)OC[C@@H]1C[C@@H](n2ccc3c(N[C@H]4CCc5ccccc54)ncnc32)C[C@@H]1O`, for which the Potency result in experiment [1] was “inactive and 8.49 µM (active)”; in experiment [2], 325 nM (active) and 409 nM (active) and 525 nM (active); in experiment [3], 365 nM (active) and 515 nM (active) and 525 nM (active).

Consider `NCc1c[nH]c(=S)n1C1CCc2c(F)cc(F)cc2C1` (configuration not stated), for which the Potency in experiment [1] was 3.79 µM (active). The Potency result in experiment [2] and in experiment [3] was “inactive” throughout.

With `CC(C)c1ccc(CC(=O)N2CCC[C@@H](c3cccc(OC(C)(C)C(=O)O)c3)C2)cc1`, the Potency entry in experiment [1], in experiment [2] and in experiment [3] was “inactive” throughout.

On to `O=C(c1ccc(C#Cc2cccc(F)c2)cn1)N1CC2CC2C1` (configuration not stated), for which the Potency in experiment [1] was 16.9 µM (active). Also, the Potency result in experiment [2] and in experiment [3] was “inactive” in each case.

Regarding `Cc1cc(C)cc(NC(=O)Cc2ccc(OC(C)(C)C(=O)O)cc2)c1`, the Potency entry in experiment [1], in experiment [2] and in experiment [3] was “inactive” throughout.

Consider `CC(=O)OCC(=O)[C@@]12OC3(CCCC3)O[C@@H]1C[C@H]1[C@@H]3CCC4=CC(=O)C=C[C@]4(C)[C@@]3(F)[C@@H](O)C[C@@]12C`, for which the Potency in experiment [4] is 13.5 µM (active).

On to `COC(=O)C1=C(C#N)NC(C)=C(C(=O)OC(C)C)C1c1cccc([N+](=O)[O-])c1` (configuration not stated), for which, in experiment [4], the Potency is 1.07 µM (active).

Turning to `C#Cc1cnc2[nH]c(=O)n(C(CC)CC)c2n1`, the Potency entry in experiment [5], in experiment [2] and in experiment [3] was “inactive” in each case. Besides, in experiment [4], the Potency is 8.49 µM (active).

`CC(C)(C)NCc1cc(Nc2ccnc3cc(Cl)ccc23)c2c(c1O)CCCC2`: the activity change, negative = inhibition in experiment [4] was -23.1% [at 11.5 µM] (inactive). The activity change, negative = viability loss in experiment [2] is -8.87% [at 0.588 µM] (inactive). The activity change, negative = cell killing in experiment [3] is -13.7% [at 0.588 µM] (inactive).

For `COc1c(C(CC(C)C)OC(C)=O)ccc(Oc2c(O)cc(C)cc2/C=C/C(C)=O)c1C(=O)O` (configuration not stated), the Potency result in experiment [2] was “inactive”.

On to `CCOc1nc2cccc(C(=O)OCc3oc(=O)oc3C)c2n1Cc1ccc(-c2ccccc2-c2noc(O)n2)cc1`, for which the Potency in experiment [4] is 3.38 µM (active). Moreover, the Potency entry in experiment [2] and in experiment [3] was “inactive” throughout.

For the molecule `CC(C)(C)NCC(O)COc1cccc2c1CCCC2=O` (configuration not stated), the Potency entry in experiment [4] was “inactive”. For the same molecule, the Potency in experiment [3] was 4590 nM (active).

For the molecule `C(#Cc1cccc(CN2CCOCC2)c1)CCN1CCCCC1`, the Potency result in experiment [4], in experiment [2] and in experiment [3] was “inactive” in each case.

On to `CC(=O)N[C@@H](CC(C)C)C(=O)N[C@@H](CCC(=O)O)C(=O)N[C@@H](CCC(=O)O)C(=O)N[C@@H](CC(=O)O)C(=O)Nc1ccc2c(C(F)(F)F)cc(=O)oc2c1` (Ac-LEED-{AFC}), for which the Potency entry in experiment [6], in experiment [2] and in experiment [3] was “inactive” throughout.

As to `CCOC(=O)N1CCC(NCCNC(=O)c2ccccc2C)CC1`, the Potency in experiment [1] is 10.7 µM (active). Moreover, the Potency result in experiment [2] and in experiment [3] was “inactive” throughout.

`O=C(O)C[C@@H](NC(=O)c1cc(-c2ccc(-c3ccncc3)cc2)cs1)c1ccccc1`: in experiment [4], the Potency was 26.8 µM (active). Further, the Potency result in experiment [2] and in experiment [3] was “inactive” each time.

Regarding `C[C@H](NCc1ccc(OCc2ccccc2F)cc1)C(N)=O`, the Potency entry in experiment [4], in experiment [2] and in experiment [3] was “inactive” each time.

Regarding `CC1(C)CCC(C)(C)c2cc3c(cc21)Sc1ccccc1N=C3c1ccc(C(=O)O)cc1`, the Potency entry in experiment [4], in experiment [2] and in experiment [3] was “inactive” in each case.

As to `COc1cc2c(cc1OC)CN(C(=O)[C@@H](NCc1ccncc1)C(C)(C)C)CC2`, the Potency in experiment [4] was 1.69 µM (active). Also, the Potency entry in experiment [2] and in experiment [3] was “inactive” throughout.

As to `CC(NCc1ccc(OCc2cccc(F)c2)cc1)C(N)=O` (configuration not stated), the Potency result in experiment [4], in experiment [2] and in experiment [3] was “inactive” in each case.
